This is an account of results in PubChem BioAssay (Tox21).

The source made the active and inactive calls. Entries that show only a call come without a potency. The call rests on the fitted dose curve; in most records, active means well fitted activation curve with a large enough effect in the repeat runs; inconclusive means weak or mixed curves; inactive means flat fitted curve, though single readings scatter. Where a SMILES comes first, the peptide text is derived from it.

The assay can be described thus: A CellTox Green Cytotoxicity Assay to monitor cytotoxicity in HepG2 cells - 0 hour (AID 1224882). Further: nearly all actives have a fitted effect of over 35% in size. Conditions: CellTox Green fluorescence; series mostly up to 76.8 µM. The source says:
National Center for Advancing Translational Sciences [NCATS]
NIH Chemical Genomics Center [NCGC]
U.S. Environmental Protection Agency [EPA]
National Institutes of Environmental Health Sciences [NIEHS]
National Toxicology Program [NTP]
Cell-based models are critical for drug discovery. Determining the natural cytotoxic effects resulting from test compounds is an essential research activity. A CellTox Green Cytotoxicity Assay to monitor cytotoxicity in real time of continues cell culture during 40 hours of the compound treatment was used to screen Tox21 10K library compounds in HepG2 cells. CellTox Green Cytotoxicity Assay is a nonlytic, homogeneous, biofluorescent method to measure cytotoxicity in cell culture after experimental manipulation. The assay system uses a proprietary asymmetric cyanine dye that is excluded from viable cells but preferentially stains the dead cell's DNA. […] Viable cells produce no appreciable increases in fluorescence. Therefore, the fluorescence signal produced by the binding interaction with dead cell DNA is proportional to cytotoxicity.
The mixture of HepG2 cell suspension and reagents were dispensed at 600cells/6 ul/well in 1536-well tissue culture treated black solid bottom plates using a Multidrop dispenser. After the assay plates were incubated at a 37 C/5% CO2 incubator for 5 hours, 23 nL of compounds dissolved in DMSO, positive and negative controls was transferred to the assay plate by a pintool work station. The plates were incubated at 37 C for 40 hours. The fluorescence intensity were measured at 0h, 8h, 16h, 24h, 32h and 40h time points using ViewLux plate reader during compound treatment.
Turning to `O=C(O)CONC(=O)c1ccccc1`, the Potency result is “inactive”.
In the case of `CCCCCCCCCCCCCBr`, the Potency entry is “inactive”.
Regarding `CC1=NN(c2ccc(S(=O)(=O)O)cc2)C(=O)C1`, the Potency result is “inactive”.
For the compound `CCCc1ccc(O)cc1`, the Potency result was “inactive”.
With `CN(C)CC/C=C1/c2ccccc2COc2ccc(CC(=O)O)cc21`, the Potency result was “inactive”.
Same read-out and setting: the value for `Cc1cccc(Cl)c1` was “inactive”; that for `CCC[C@@H]1C[C@@H](C(=O)N[C@@H]([C@H]2O[C@H](SC)[C@H](O)[C@@H](O)[C@H]2O)[C@@H](C)O)N(C)C1` was “inactive”.
The same measure, in the same setting: as for `CC(C)(CO)C(O)C(=O)NCCCO` (stereo not given), the entry is “inactive”; as for `COC(=O)CCCCC(=O)O`, “inactive”; as for `CC(S)C(C)S` (stereo not given), “inactive”.
Still for that read-out and setting: the value for `CCCSSCCC` was “inactive”; that for `CC(C)OC(=O)OCOP(=O)(CO[C@H](C)Cn1cnc2c(N)ncnc21)OCOC(=O)OC(C)C` was “inactive”.
Take `CN1CCOC(c2ccccc2)c2ccccc2C1` (stereo not given): the Potency entry is “inactive”.
On to `C=CC(=O)OCC1CCCO1` (stereo not given), for which the Potency result was “inactive”.
As for `O=C(CN1CCNCC1)NC1CCCCC1`, the Potency entry is “inactive”.
Turning to `CC(=O)O[C@H]1C[C@@H]2CC[C@@]1(C)C2(C)C`, the Potency entry is “inactive”.
Take `CCCCCc1cccc(=O)o1`: the Potency result was “inactive”.
For the compound `CO/N=C(/C(=O)N[C@@H]1C(=O)N2C(C(=O)[O-])=C(C[n+]3ccn4ncccc43)CS[C@H]12)c1nsc(N)n1`, the Potency entry is “inactive”.
Consider `Cc1ncc([N+](=O)[O-])n1CC(C)O` (stereo not given), for which the Potency entry is “inactive”.
With `Cc1c(Cl)cccc1Cl`, the Potency entry is “inactive”.
Same read-out and setting: the value for `Cn1nnc2c(C(N)=O)ncn2c1=O` was “inactive”; that for `COc1nc(N)nc2nc[nH]c12` was “inactive”.
Still for that read-out and setting: the value for `CCCCC1CCC(O)CC1` (stereo not given) was “inactive”.
For `N[C@@H](CSCCCO)C(=O)O`, the cytotoxicity was -7.54% [at 15.8 µM] (inactive).
Consider `CC1(C)CC(OC(=O)CCCCCCCCC(=O)OC2CC(C)(C)NC(C)(C)C2)CC(C)(C)N1`, for which the cytotoxicity is -7.52% [at 15.8 µM] (inactive).
On to `CCn1cc(C(=O)O)c(=O)c2cnc(N3CCCC3)nc21`, for which the cytotoxicity is 3.1% [at 6.97 µM] (inactive).
In the case of `Cc1ccc(C(=O)O)cc1[N+](=O)[O-]`, the Potency entry was “inactive”.
As for `C=CCSSCCC`, the Potency result was “inactive”.
Turning to `O=S(=O)(O)c1ccc2c(N=Nc3ccc(S(=O)(=O)O)c4ccccc34)c(O)c(S(=O)(=O)O)cc2c1`, the cytotoxicity was -11.5% [at 6.97 µM] (inactive).
For `COc1c2occc2c(OC)c2c(=O)cc(C)oc12`, the Potency result was “inactive”.
On to `CC1(C)O[C@H]2CC(=O)OC[C@]23[C@H]2CC[C@@]4(C)[C@H](c5ccoc5)OC(=O)[C@H]5O[C@]54[C@]2(C)C(=O)C[C@@H]13`, for which the Potency entry is “inactive”.
Consider `C/C=C(\C)C(=O)OCCc1ccccc1`, for which the Potency entry was “inactive”.
In the case of `CC1CC(=O)CC(C)(C)C1` (stereo not given), the Potency result is “inactive”.
As to `O=C[O][Al]([O]C=O)[O]C=O`, the Potency entry was “inactive”.
As for `CC(=O)N[C@@H](CO)C(=O)N[C@@H](CC(=O)O)C(=O)N[C@@H](CCCCN)C(=O)N1CCC[C@H]1C(=O)O` (Ac-SDKP-OH), the Potency entry is “inactive”.
As for `COC(=O)c1cccc(Cl)c1`, the Potency result was “inactive”.
With `CNCCS(=O)(=O)O`, the Potency result was “inactive”.
For `CC1=C(C(=O)O)N2C(=O)[C@@H](NC(=O)[C@H](N)C3=CCC=CC3)[C@H]2SC1`, the Potency result is “inactive”.
Take `Nc1nc(-c2ccccc2)c(Br)c(=O)[nH]1`: the Potency entry is “inactive”.
In the case of `CC(C)=CCC/C(C)=C/COC=O`, the Potency entry was “inactive”.
